Laboratory results from the supplement of paper PMC11732987, “Enantioselective OTUD7B fragment discovery through chemoproteomics screening and high-throughput optimisation” (Communications Chemistry, 2025).

Key:
Experiment in all cases: log2 ratio of Biotin-Ahx-Ub-VS probe labelling (fragment/DMSO); higher = less target engagement (more negative = stronger competition), active = hit call of the paper (q ≤ 0.05, log2 ratio ≤ -1)
Settings in all cases: compound concentration: 200 uM; treatment time: 3 h
[1] = target: T1, ALG13 (UniProt Q9NP73)
T1 sequence (whole entry): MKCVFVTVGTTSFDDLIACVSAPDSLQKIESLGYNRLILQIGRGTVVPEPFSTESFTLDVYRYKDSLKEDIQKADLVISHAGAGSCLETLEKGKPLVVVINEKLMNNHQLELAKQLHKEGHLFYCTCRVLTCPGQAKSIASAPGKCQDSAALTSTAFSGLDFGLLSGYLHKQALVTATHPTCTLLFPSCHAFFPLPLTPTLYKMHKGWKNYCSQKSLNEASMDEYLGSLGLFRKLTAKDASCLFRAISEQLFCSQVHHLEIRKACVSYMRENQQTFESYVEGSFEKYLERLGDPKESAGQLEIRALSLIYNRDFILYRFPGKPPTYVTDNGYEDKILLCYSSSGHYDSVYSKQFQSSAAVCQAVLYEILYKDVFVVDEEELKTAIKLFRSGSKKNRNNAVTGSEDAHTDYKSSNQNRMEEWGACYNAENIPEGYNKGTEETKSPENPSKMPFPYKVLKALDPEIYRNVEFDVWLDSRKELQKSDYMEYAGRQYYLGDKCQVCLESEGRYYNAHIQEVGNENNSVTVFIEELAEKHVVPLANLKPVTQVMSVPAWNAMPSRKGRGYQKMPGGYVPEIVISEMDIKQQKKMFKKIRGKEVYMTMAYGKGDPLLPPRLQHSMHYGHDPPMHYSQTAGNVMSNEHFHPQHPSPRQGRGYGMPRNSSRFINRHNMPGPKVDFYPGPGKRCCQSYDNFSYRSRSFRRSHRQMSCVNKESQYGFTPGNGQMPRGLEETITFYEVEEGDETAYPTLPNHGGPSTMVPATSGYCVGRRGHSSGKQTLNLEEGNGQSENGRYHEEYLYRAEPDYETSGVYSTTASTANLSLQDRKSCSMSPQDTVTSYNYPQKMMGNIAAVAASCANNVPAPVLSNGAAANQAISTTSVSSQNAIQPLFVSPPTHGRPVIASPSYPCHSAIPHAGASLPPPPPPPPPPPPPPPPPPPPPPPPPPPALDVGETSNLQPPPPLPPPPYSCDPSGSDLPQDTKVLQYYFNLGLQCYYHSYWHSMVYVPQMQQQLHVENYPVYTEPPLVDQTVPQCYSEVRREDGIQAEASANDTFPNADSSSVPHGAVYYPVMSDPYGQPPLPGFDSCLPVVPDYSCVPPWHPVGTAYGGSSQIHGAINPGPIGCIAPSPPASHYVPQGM
Method in brief: (§1)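 HEK293T lysate, 495 µg per sample in Tris/CHAPS/IGEPAL buffer with protease inhibitors, was treated in triplicate with fragment at 200 µM or vehicle for 3 h and then with Biotin-Ahx-Ub-VS at 0.5 µM final for 1 h. Labelled DUBs were NeutrAvidin-enriched, digested with LysC and trypsin, and run by diaPASEF LC-MS/MS. Spectronaut label-free quantities were global-median-normalised, and values are average log2 fragment/vehicle ratios by unpaired t-test on proteins with ≥2 unique peptides.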

[2] = target: ATXN3 (UniProt P54252)
Method in brief: as §1

[3] = target: T2, BAP1 (UniProt Q92560)
T2 sequence (whole entry): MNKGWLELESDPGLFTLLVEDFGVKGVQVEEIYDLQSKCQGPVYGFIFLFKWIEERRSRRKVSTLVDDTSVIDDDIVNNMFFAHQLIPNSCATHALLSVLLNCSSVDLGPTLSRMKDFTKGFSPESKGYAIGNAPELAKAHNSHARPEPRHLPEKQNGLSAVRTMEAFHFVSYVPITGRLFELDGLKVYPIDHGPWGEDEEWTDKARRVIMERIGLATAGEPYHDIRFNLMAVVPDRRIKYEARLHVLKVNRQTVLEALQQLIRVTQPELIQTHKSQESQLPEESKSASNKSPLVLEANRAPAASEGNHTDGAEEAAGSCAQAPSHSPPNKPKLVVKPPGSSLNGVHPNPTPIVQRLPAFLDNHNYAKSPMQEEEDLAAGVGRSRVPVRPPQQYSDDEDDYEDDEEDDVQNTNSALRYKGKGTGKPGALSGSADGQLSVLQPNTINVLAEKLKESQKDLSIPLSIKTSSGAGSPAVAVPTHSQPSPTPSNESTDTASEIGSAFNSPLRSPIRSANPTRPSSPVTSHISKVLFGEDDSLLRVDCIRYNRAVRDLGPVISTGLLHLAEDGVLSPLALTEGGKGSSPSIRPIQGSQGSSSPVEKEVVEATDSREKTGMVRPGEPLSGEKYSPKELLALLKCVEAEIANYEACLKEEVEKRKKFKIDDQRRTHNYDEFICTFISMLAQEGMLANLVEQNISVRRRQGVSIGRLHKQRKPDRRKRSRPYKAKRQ
Method in brief: as §1

[4] = target: EIF3F (UniProt O00303)
Method in brief: as §1

[5] = target: EIF3H (UniProt O15372)
Method in brief: as §1

[6] = target: T3, FAM105A (UniProt Q9NUU6)
T3 sequence (whole entry): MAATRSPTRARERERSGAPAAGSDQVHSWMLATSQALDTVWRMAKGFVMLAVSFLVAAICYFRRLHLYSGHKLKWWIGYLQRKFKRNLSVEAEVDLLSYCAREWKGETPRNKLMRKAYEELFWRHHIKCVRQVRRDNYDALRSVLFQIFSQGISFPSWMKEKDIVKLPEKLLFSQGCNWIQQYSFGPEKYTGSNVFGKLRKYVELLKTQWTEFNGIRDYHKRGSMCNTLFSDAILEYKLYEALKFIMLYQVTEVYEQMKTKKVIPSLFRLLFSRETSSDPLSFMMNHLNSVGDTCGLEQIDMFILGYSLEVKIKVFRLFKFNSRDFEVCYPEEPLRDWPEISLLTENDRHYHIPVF
Method in brief: as §1

[7] = target: OTUB1 (UniProt Q96FW1)
Method in brief: as §1

[8] = target: T4, OTUD4 (UniProt Q01804)
T4 sequence (whole entry): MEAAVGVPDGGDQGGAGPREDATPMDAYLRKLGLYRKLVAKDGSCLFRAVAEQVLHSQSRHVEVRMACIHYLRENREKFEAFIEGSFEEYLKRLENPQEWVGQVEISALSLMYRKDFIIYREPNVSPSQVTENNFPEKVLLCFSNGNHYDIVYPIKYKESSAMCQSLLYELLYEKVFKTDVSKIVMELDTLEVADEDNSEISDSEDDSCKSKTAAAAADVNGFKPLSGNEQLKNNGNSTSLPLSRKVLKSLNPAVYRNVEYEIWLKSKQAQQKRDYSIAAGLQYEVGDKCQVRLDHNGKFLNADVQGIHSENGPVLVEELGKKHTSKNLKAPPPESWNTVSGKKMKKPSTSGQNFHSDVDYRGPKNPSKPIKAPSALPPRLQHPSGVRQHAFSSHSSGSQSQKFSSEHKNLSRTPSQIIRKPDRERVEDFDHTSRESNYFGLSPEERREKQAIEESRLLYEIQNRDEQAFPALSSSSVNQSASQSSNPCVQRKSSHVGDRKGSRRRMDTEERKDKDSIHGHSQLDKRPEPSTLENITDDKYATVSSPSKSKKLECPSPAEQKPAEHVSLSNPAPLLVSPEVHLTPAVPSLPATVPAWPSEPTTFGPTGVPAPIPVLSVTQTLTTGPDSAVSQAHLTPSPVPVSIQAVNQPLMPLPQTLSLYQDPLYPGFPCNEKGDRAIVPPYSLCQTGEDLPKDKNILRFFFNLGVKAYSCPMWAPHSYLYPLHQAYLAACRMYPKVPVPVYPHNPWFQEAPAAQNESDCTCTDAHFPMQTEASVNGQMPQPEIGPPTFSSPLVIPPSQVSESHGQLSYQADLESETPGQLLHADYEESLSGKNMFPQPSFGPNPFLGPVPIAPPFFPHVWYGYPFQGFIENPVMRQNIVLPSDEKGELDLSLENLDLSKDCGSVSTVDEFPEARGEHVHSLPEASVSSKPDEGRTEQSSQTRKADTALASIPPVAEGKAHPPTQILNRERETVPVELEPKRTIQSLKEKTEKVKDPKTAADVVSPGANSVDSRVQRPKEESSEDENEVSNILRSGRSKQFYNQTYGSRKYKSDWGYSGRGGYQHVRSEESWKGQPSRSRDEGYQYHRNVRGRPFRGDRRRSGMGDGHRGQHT
Method in brief: as §1

[9] = target: T5, OTUD5 (UniProt Q96G74)
T5 sequence (whole entry): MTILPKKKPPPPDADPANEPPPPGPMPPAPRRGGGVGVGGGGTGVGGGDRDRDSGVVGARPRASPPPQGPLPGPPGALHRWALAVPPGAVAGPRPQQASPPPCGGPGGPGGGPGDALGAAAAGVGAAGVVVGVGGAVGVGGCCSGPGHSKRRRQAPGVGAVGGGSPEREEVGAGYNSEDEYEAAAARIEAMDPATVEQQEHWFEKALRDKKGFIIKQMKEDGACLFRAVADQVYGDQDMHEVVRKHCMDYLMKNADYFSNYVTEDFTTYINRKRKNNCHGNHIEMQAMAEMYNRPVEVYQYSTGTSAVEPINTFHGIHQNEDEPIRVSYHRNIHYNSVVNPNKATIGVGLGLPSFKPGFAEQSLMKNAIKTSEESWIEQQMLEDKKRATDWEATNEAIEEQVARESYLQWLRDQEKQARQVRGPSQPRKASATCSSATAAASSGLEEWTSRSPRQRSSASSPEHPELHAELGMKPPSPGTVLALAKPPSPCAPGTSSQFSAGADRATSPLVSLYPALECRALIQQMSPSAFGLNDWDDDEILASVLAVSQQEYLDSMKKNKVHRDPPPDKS
Method in brief: as §1

Measured: log2 ratio of Biotin-Ahx-Ub-VS probe labelling

EIF3H, sequence (O15372 whole entry): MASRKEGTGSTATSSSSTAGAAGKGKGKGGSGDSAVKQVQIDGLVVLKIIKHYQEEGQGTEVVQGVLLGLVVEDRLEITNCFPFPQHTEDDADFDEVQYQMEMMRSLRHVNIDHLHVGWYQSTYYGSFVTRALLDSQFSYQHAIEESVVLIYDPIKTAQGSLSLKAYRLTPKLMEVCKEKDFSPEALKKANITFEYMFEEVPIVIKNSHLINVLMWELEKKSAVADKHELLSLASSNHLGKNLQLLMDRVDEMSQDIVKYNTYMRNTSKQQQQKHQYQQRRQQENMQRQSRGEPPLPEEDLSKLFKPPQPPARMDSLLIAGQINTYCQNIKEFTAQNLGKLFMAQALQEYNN
ATXN3, sequence (P54252 whole entry): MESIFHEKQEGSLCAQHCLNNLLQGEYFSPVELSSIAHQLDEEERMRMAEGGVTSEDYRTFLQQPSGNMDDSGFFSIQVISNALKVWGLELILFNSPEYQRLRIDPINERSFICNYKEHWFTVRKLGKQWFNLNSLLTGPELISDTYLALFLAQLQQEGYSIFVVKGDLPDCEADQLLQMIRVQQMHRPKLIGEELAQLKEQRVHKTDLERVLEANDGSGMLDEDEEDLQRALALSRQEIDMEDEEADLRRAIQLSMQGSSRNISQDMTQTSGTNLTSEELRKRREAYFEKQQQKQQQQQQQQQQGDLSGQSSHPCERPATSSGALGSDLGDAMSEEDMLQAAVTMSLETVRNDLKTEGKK
OTUB1, sequence (Q96FW1 whole entry): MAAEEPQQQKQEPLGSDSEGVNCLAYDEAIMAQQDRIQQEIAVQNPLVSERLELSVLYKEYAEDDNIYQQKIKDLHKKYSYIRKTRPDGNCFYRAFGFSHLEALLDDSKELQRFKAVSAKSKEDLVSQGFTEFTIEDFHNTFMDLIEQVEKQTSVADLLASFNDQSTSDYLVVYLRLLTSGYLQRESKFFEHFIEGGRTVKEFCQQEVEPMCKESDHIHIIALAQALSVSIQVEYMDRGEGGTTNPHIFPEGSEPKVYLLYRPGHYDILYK
EIF3F, sequence (O00303 whole entry): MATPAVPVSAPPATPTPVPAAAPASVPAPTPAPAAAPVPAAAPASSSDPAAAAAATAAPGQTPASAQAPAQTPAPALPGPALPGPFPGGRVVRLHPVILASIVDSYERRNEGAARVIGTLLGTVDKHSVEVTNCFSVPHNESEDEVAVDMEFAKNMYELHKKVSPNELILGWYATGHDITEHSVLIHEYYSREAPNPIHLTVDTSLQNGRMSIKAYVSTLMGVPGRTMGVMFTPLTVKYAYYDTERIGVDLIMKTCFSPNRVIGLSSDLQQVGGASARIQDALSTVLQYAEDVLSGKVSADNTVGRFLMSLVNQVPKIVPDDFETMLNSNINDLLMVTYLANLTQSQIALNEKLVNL

CC(=O)Nc1ccc(NC(=O)CCl)cc1
inactive: [1] 0.0593 | [2] -0.656 | [4] -0.081 | [5] -0.182 | [6] -0.285 | [7] -0.24 | [8] -0.296 | [9] -0.406
active: [3] -3.42
